# Compounds with a hit are over-represented: about 1.1% of the library has one in this group of screens.
# NSD2 inh: blocks human histone methyltransferase NSD2; O96028; NSD2 peptide methylation, AlphaScreen, 120 min; inhibition, % at 12.5 µM; 310,000 tested, 0.54% active; AID 743445; in the data active = inhibition above about 50%
# Casp6 inh: inhibitors of human caspase-6; P55212; purified caspase-6, Z-VEID-R110 cleavage fluorescence; inhibition, % at 12.5 µM; 350,000 tested, 0.53% active; AID 686996;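 active = mean inhibition across replicates at least about 35%, with every replicate also reaching that limit, limit read from the data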;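 note: 0% = median of neutral control wells and 100% = no fluorescence left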
# Keap1 Nrf2 FP: inhibitors of human Keap1-Nrf2 protein-protein interaction; Q14145; 340,000 tested, 0.15% active; AID 504523; inhibition, % at 9.4 µM; Keap1 Kelch-Nrf2 peptide fluorescence polarization, 1536-well; in the data active = inhibition above about 12%;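 note: human Keap1 Kelch domain with fluorescein labeled Nrf2 9mer peptide probe; 0% = neutral control wells and 100% = peptide positive control; higher means more block of Keap1 binding to Nrf2 peptide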
# N-glyco inh: N-linked glycosylation inhibition; D54 ERlucT glycosylation luciferase reporter, 24 h; percent of 100 nM tunicamycin response; reporter increase, % at 12.5 µM; 360,000 tested, 0.23% active;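 active = mean luciferase reporter signal, scaled so untreated is 0 and the glycosylation-blocking control 100, at or above a set limit in every replicate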;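 note: luciferase carries N-glycosylation sites so blocking glycosylation raises the light; 0% = median of neutral control wells and 100% = median of 100 nM tunicamycin wells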
# HDAC3 inh: blocks human histone deacetylase 3 | recombinant HDAC3, fluorogenic peptide/trypsin coupled, fluorescence | 320,000 tested, 0.15% active | O15379 | inhibition, % at 8.3 µM; in the data active = inhibition above about 26%, passing the limit was not always enough
# Target sequence (O15379 whole entry, looked up): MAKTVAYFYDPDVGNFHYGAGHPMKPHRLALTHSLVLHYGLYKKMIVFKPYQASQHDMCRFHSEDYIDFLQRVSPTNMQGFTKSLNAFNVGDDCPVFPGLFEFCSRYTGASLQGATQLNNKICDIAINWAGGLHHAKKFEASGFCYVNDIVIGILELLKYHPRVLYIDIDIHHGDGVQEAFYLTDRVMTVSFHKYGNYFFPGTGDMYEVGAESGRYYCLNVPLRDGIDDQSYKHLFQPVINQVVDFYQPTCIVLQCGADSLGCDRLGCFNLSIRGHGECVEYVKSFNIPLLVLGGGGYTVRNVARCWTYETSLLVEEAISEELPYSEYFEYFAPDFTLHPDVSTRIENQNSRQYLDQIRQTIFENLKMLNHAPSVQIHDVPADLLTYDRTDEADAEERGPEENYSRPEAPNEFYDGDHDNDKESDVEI
# C-LANA FP: KSHV C-LANA DNA binding inhibition; AID 504423; MBP-C-LANA/FAM-LBS DNA binding, fluorescence polarization; inhibition, % at 9 µM; 340,000 tested, 0.078% active;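 active = highest replicate inhibition at or above 60% at 9 µM, even if other replicates fall short; inactive = all replicates below 60% inhibition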;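 note: 0% = neutral control wells and 100% = 4 µM acridine orange control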
# Numbers without * were called inactive; . = no result given; + = active, no number.
SMILES,NSD2 inh,Casp6 inh,Keap1 Nrf2 FP,N-glyco inh,HDAC3 inh,C-LANA FP
C[C@@H]1CN([C@H](C)CO)S(=O)(=O)c2ccc(C#CC3(O)CCCC3)cc2O[C@@H]1CN(C)C(=O)Nc1cccc(F)c1,.,0.1,.,.,.,.
Cc1cccnc1Sc1c([N+](=O)[O-])ncn1C,1.7,.,-1.0,2.2,3.6,-1.0
Cc1ccc(N2C(=O)Nc3ccccc3C2(O)C(=O)N2CCN(c3ccccn3)CC2)cc1C (stereo unspecified),-1.7,2.0,-1.5,29.0*,-1.8,2.9
Cc1ccc(C)c(N2N=C(C(=O)OCc3nnc(-c4ccccc4Br)o3)CCC2=O)c1,0.2,61.4*,.,3.6,.,.
COC(=O)c1ccc(-n2c(C)cc(C(=O)CCl)c2C)cc1,3.6,2.2,1.1,12.0,-4.4,-2.1
Nc1ccc2nc3c(=O)n(CCc4ccccc4)c(=O)[nH]c3nc2c1,-0.8,-0.6,.,11.7,-3.9,.
COc1ccc(C(=O)NC(=C(Cl)Cl)S(=O)(=O)c2ccc(C)cc2)cc1,0.3,19.6,-2.1,27.1*,-1.0,0.2
CCN(CC)C(=O)[C@H]1C[C@H](CC(=O)NCCc2ccccn2)C(=O)N2CCc3c([nH]c4cc(-c5ccco5)ccc34)[C@]12C,.,-4.6,+,-3.2,.,-1.1
Cc1cccc(C)c1NC(=O)C(C1CC1)n1c(=O)c(-c2ccco2)nc2ccccc21 (stereo unspecified),.,35.8*,.,.,.,.
CCCCCCC(=O)N(O)C1CC(=O)N(c2ccc(F)cc2)C1=O (stereo unspecified),0.0,0.4,-1.0,78.2*,79.0*,-58.0
Cc1cn([C@@H](CCCCNC(=O)OC(C)(C)C)C(=O)NCCCCCCCCCCC(=O)N2CCN(C(=O)OC(C)(C)C)CC2)nn1,.,.,-0.2,-4.6,3.8,3.5
Oc1ccc(/C=N/NC(=S)Nc2cccnc2)c(O)c1O,.,49.4*,-3.9,-0.1,.,12.3
CCc1ccc(CN(Cc2cccnc2)C(=O)/C=C/c2ccc(OC)cc2)cc1,5.1,98.2*,-20.4,-4.6,15.4,-3.9
CCCCCn1nnnc1-c1nc2cc(C)c(C)cc2[nH]c1=O,.,42.2*,.,.,.,.
Cn1c(N)c(N=O)c(=O)n(C)c1=S,2.1,60.0*,-1.7,2.2,.,0.4
O=C(O)c1c2c(nc3ccc(Cl)cc13)CCC2,5.3,49.8*,-0.5,1.8,3.4,-6.1
NN1C(=O)c2cccc3c(C(=O)O)ccc(c23)C1=O,0.0,.,-2.2,1.3,-2.7,2.6
Cc1ccc(NC(=O)CN2C(=O)S/C(=C\c3cc(C)n(-c4ccc(C(=O)O)cc4)c3C)C2=O)cc1,-5.0,8.3,-3.1,-1.9,14.3,0.2
CC1Cc2ccccc2N1C(=O)COC(=O)c1ccc([N+](=O)[O-])o1 (stereo unspecified),.,47.2*,-5.7,-0.3,1.2,1.6
O=C(O)CN1C(=O)/C(=C\c2cc(Br)ccc2OCc2ccc([N+](=O)[O-])cc2)SC1=S,6.2,54.8*,1.4,0.6,0.3,78.3*
COc1ccc(NC(=O)CN2C(=O)S/C(=C/c3cccn3-c3ccc(C(=O)O)cc3)C2=O)cc1,39.2,71.5*,-0.6,1.0,8.3,7.6
O=C(CCN1CCCCC1)N[C@@H]1CC[C@H](CCNC(=O)c2cc(Cl)cc(Cl)c2)O[C@@H]1CO,.,-3.9,.,.,.,.
Nc1c(C(=O)N/N=C/c2cccnc2)oc2nc(-c3ccco3)cc(-c3ccco3)c12,8.2,88.8*,.,3.0,1.8,.
CC(=O)Nc1sc(C)c(C)c1C(=O)OCC(=O)Nc1ccccc1,-4.6,-5.2,-0.3,84.6*,-3.5,-0.6
CCCC(=O)N1CC2(CN(C(=O)NC(C)C)C2)c2c(n(C)c3cc(OC)ccc23)[C@@H]1CO,.,1.2,.,.,.,.
N#Cc1ccccc1OCC(=O)NC1CCCCCC1,-1.4,-0.2,.,-5.7,.,.
CCC(=O)N1[C@H](CO)[C@H]2c3ccccc3N(C(=O)NC(C)C)C[C@H]21,.,-1.4,.,.,.,.
O=C1C(Cl)=C(NCc2ccco2)C(=O)c2ccccc21,71.3*,98.9*,-1.3,-12.7,.,4.5
O=C(O)C1Nc2c(Cl)cc(Cl)cc2C2C=CCC12 (stereo unspecified),.,.,4.1,0.0,-11.2,25.9

# Source: PubChem BioAssay
